# This is part of a sample that, as a whole, favours compounds with a hit. Of some 83,000 tested, about 20% had one in any assay.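 Growth was measured after 48 h exposure to one concentration of compound in 96-well plates. Values under 10 count as active.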 Active and inactive are the calls of the source.
# Tested on: HS 578T breast
# Test: NCI-60 one-dose screen, 48 h (100 = growth as untreated, 0 = no growth, -100 = all killed)
# Conditions: 10 µM unless noted
# Procedure: Growth inhibition of the HS 578T human tumor cell line is measured as a screen for anti-cancer activity. Cells are grown in 96 well plates and exposed to the test compound for 48 hours. Compounds are tested at a single concentration, which is 10^-5 M for most compounds. The reported endpoint is percent growth (GI% or GIPRCNT), where numbers from 0 - 100% represent growth inhibition, and numbers from -100% - 0 represent cell death. For example, a value of 40 represents 60% growth inhibition. A value of 0 means no net growth occurred over the course of the experiment. A value of -40 indicates 40% of cells at the beginning of the experiment died by the end of the experiment. A value of -100 means all cells are dead at the end of the experiment.
# NCI-60 Human Tumor Cell Lines Screen was performed using the standard one-dose NCI protocol, which is described in more detail at https://dtp.cancer.gov/discovery_development/nci-60/default.htm.
# Compounds with GIPRCNT values below 10 were considered active. Activity score was based on GIPRCNT using the following formula: […]
# Score is 0 for GIPRCNT values of 100 or above, 50 for GIPRCNT values of 0, and 100 for GIPRCNT values of -100.
row,SMILES,growth
1,Cc1ccc(-n2cc(/C=C/C(=O)c3ccc(O)cc3)c(-c3ccc(S(C)(=O)=O)cc3)n2)cc1,96.2% (inactive)
2,CC1(C)CC[C@]2(CN)CC[C@]3(C)C(=CC[C@@H]4[C@@]5(C)CCCNC(C)(C)[C@@H]5CC[C@]43C)[C@H]2C1,108% (inactive)
3,CS(=O)(=O)Nc1cc(-c2ccc3ncc(C#N)c(NCc4ccccc4)c3c2)cnc1Cl,-21.2% (active)
4,C=C1CC[C@@H]2[C@]3(C)COC(c4ccccc4)O[C@@H]3CC[C@@]2(C)[C@@H]1C/C=C1/C(=O)OC[C@H]1O (stereo not given in full),101% (inactive)
5,Nc1ccccc1NC(=O)c1ccc(NC(=O)C/C=C/c2cccnc2)cn1,24.6% (inactive)
6,N=c1c2cc(-c3ccccc3)oc2ncn1/N=C/c1ccc(Cl)cc1,81.7% (inactive)
7,CCn1c(SCC(=O)Nc2cccc(C(=O)/C=C/c3ccc(C)cc3)c2)nc2ccccc2c1=O,101% (inactive)
8,CCNC(=O)N1CCc2cc(OC)c(OCCc3ccc(OC)c(N)c3)cc2C1c1ccc(C)cc1C (stereo not given),11.7% (inactive)
9,CC1=NC2=NN3C(=NN2C(c2ccccc2)=C1)N=NC(c1ccc(Br)cc1)=C3c1ccc(Br)cc1,105% (inactive)
10,C=CCN(C)S(=O)(=O)/N=C1\NC(=O)NC1=C(Cl)Cl,80.5% (inactive)
11,C#C[C@]1(O)CC[C@H]2[C@@H]3CC=C4c5sc(-c6ccc7c(c6)OCO7)nc5CC[C@]4(C)[C@H]3CC[C@@]21C,-9.35% (active)
12,O=C(c1ccc(O)cc1)[C@@H]1CN[C@@]2(C(=O)Nc3ccccc32)[C@H]1c1ccc(F)cc1,110% (inactive)
13,O=C(NNc1nc2cc(F)ccc2n2c(CN3CCC(O)C3)ccc12)c1cnccn1 (stereo not given),75.9% (inactive)
14,NC(N)=Nc1ccc(Oc2cccc(Nc3ccc(Cl)c(C(F)(F)F)c3)c2)cc1,52% (inactive)
15,Cc1ccc(NC(=O)c2ccc(CN3CCOCC3)c(C(F)(F)F)c2)cc1Oc1ccc(-c2[nH]nc3ncnc(N)c23)cc1,62.8% (inactive)
16,CC(C)c1ccc(NCc2cn(-c3ccc(C(=O)O)cc3)nc2-c2cc(C(F)(F)F)cc(C(F)(F)F)c2)cc1,68% (inactive)
17,COc1ccc(Cn2cc3c(c2-c2cc(OC)c(OC)c(OC)c2)CCc2c(CN4CCOCC4)noc2-3)cc1,15.3% (inactive)
18,COc1cc(-c2nn(C(C)(C)C)cc2-c2ccnc(NCCCNS(=O)(=O)c3ccccc3)n2)ccc1Cl,68.3% (inactive)
19,O=C1[C@H]2Cc3c([nH]c4ccccc34)[C@@H](c3ccc(Br)cc3)N2C(=O)CN1C1CCN(CC2CCCCC2)CC1,-56.4% (active)
20,C=CCn1c(SCC(=O)Nc2ccc(C(=O)/C=C/c3ccc(C)cc3)cc2)nnc1-c1c[nH]c2ccccc12,96.9% (inactive)

row,SMILES,growth
1,N/C(=N\C(N)=N\c1nc2ccccc2s1)c1ccc2ccccc2c1,90.9% (inactive)
2,Brc1ccccc1/C=N/Nc1nc(N/N=C/c2ccccc2Br)nc(N2CCOCC2)n1,114% (inactive)
3,Cc1[nH]c(C(=O)Nc2ccccc2OCc2cccc(C(=O)N3CCC[C@@H](N)C3)c2)c(Cl)c1Cl,-50.9% (active)
4,O=C(NCCn1ccnc1)c1ccc(-c2nc3ccc4[nH]ncc4c3c3c2CCCC3)cc1,2.42% (active)
5,COc1ccc([C@H]2c3[nH]c4ccccc4c3C[C@H]3C(=O)N(C4CCN(Cc5c(Cl)cccc5Cl)CC4)CC(=O)N23)c(OC)c1,88.4% (inactive)
6,Cc1cc(C)c2sc(=O)n(Cc3nnc(SCCC(=O)O)o3)c2n1,103% (inactive)
7,O=C1CCCC2=C1C(c1c[nH]c3ccc(Br)cc13)Cc1cc(Br)ccc1N2 (stereo not given),20.2% (inactive)
8,CNc1ncc2cc(-c3ccc(-c4ncccc4F)cc3Cl)c(=O)n(CC3OCC(N)CO3)c2n1 (stereo not given),34.6% (inactive)
9,CCOC(=O)c1c(NC(=O)c2ccccc2C(F)(F)F)sc2c1CCC(=O)C2,36.3% (inactive)
10,CS(=O)(=O)Nc1cc(-c2ccc3ncc(C#N)c(NCc4ccccc4F)c3c2)cnc1Cl,-22% (active)
11,Cc1occc1-c1nc2s/c(=C/c3ccc(-c4cc(C(F)(F)F)ccc4Cl)o3)c(=O)n2n1,98.1% (inactive)
12,Nc1nc(N)c2c(n1)NC(c1ccc(C(F)(F)F)cc1)CC(c1ccc(Nc3nc(NCCO)nc(N4CCOCC4)n3)cc1)=N2 (stereo not given),58.5% (inactive)
13,O=C(CCn1c[n+](CC(=O)c2ccc(F)cc2)c2ccccc21)Nc1cccc2cccnc12,84.5% (inactive)
14,Nc1nc(N)c2c(n1)NC(c1ccc(Cl)cc1)CC(c1ccc(Nc3nc(NCCO)nc(N4CCOCC4)n3)cc1)=N2 (stereo not given),65.9% (inactive)
15,COc1cccc(/C=C(/C)c2ccc3cccc(OC)c3[o+]2)c1O,101% (inactive)
16,O=C(NNc1nc2cc(F)ccc2n2c(CN3CCCC3)ccc12)c1cnccn1,68.1% (inactive)
17,COC(=O)c1ccc(NC2=C/C(=N/S(=O)(=O)c3ccc(C(=O)O)cc3)c3ccccc3C2=O)cc1,-13.6% (active)
18,C/C(=N\O)[C@H]1C[C@]23CC[C@]4(C)[C@H](CC[C@@H]5[C@@]6(C)CC/C(=N/O)C(C)(C)[C@@H]6CC[C@]54C)[C@H]2[C@H](C)C1(C)OC3,104% (inactive)
19,COc1ccc(-n2c(SCc3n[nH]c(=S)o3)nc3ccc(Cl)cc3c2=O)cc1,93.9% (inactive)
20,C[C@H](CCC(=O)NCc1ccc(C(=O)Nc2ccccc2N)cc1)[C@H]1CC[C@H]2[C@@H]3[C@@H](O)C[C@@H]4C[C@H](O)CC[C@]4(C)[C@H]3CC[C@]12C,69.6% (inactive)
